66 molecules from PubChem BioAssay AID686978 (National Center for Advancing Translational Sciences (NCATS), 2013) can be followed below.

In all, about 420,000 compounds went through this assay and about 64,000 (15%) were called active. Another 27% or so got no clear call; they are omitted. The call rests on the fitted dose curve; in most records, active means well fitted inhibition curve with a large enough effect; inconclusive means small, poorly fitted or top-dose-only effect; inactive means flat fitted curve, though single readings scatter. Only a sample is shown. Where a call stands in place of a potency, no number is given.
Potency means the concentration at half of the fitted maximal effect.

This test in a line: qHTS for Inhibitors of human tyrosyl-DNA phosphodiesterase 1 (TDP1): qHTS in cells in absence of CPT. Further: nearly all actives have a fitted effect of over 55% in size. The conditions noted are these: DT40 Tdp1-/- hTDP1 cells, no CPT, ATP luminescence, 48 h; activity change, negative = growth inhibition: at 46.2 µM (top of the series). The procedure, abridged: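 Growth of hTDP1-complemented DT40 Tdp1-knockout cells is measured by ATP luminescence after at least 48 hr compound exposure at 37 °C, with DMSO substituting for the 20 nM CPT used in the parallel screen.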
Turning to `Cc1cc(CO)nn1-c1ccc([N+](=O)[O-])cc1`, the Potency entry was “inactive”.

For `CC(=O)c1cccc(-n2nnnc2SCC(=O)NNC(=O)C2CCCCC2)c1`, the Potency result is “inactive”.

Take `COc1ccc(CCN=C2SCC(=O)N2C)cc1OC`: the Potency result is “inactive”.

Regarding `COc1ccccc1OCCNC(=O)CCNC(=O)c1ccccc1Cl`, the Potency result was “inactive”.

For the molecule `C=CCNC(=S)NNC(=O)c1ccc(Br)o1`, the Potency entry is “inactive”.

On to `Cc1ccc2cccc(NC(=O)c3ccc(OC(C)C)cc3)c2n1`, for which the Potency is 29.1 µM (active).

`CCCOc1ccccc1-c1nc(SCCC(=O)O)n[nH]1`: the Potency result was “inactive”.

In the case of `COc1ccc(Nc2nc(-c3ccccc3)cs2)cc1`, the Potency entry was “inactive”.

In the case of `CCOC(=O)c1ccc(NC(=O)Cn2nnc(-c3ccc(C)cc3)n2)cc1`, the Potency result was “inactive”.

As to `Nc1cc2c(cc1Br)-c1ccc(F)cc1C2=O`, the Potency entry was “inactive”.

As for `COC(=O)c1ccc2nc(-c3ccc(OC)c(OC)c3)c(Cc3ccccc3)n2c1`, the Potency was 20.6 µM (active).

Consider `COc1ccc(S(=O)(=O)NCC(c2ccco2)N2CCOCC2)cc1` (stereo unspecified), for which the Potency result was “inactive”.

Take `COc1ccccc1CN1CCN(Cc2cc(OC)c(OC)cc2OC)CC1`: the Potency result is “inactive”.

On to `CCn1c(CNC(=O)c2cc(OC)c(OC)c(OC)c2)cc2cc(C)ccc21`, for which the Potency was 13 µM (active).

Consider `COc1ccccc1CCC(=O)NNC(=O)c1ccncc1`, for which the Potency entry was “inactive”.

As for `O=C(Nc1ccc(Cl)c(Cl)c1)N1CC=C(c2ccccc2)CC1`, the Potency was 20.6 µM (active).

For the molecule `CC(=O)NCCc1nc2cc(NC(=O)c3ccccc3)ccc2n1C`, the Potency result was “inactive”.

For `Cn1sc(=O)c2cc(S(=O)(=O)NC3CC3)ccc21`, the Potency was 10.3 µM (active).

Consider `CCC(CO)Oc1cc(NC(=O)c2ccc(Cl)cc2)c2ncn(C(C)C)c2c1` (stereo unspecified), for which the Potency entry was “inactive”.

As to `CCCCCNC(=O)C1C(=O)Nc2ccccc2C(=O)N1C(C)(C)C` (stereo unspecified), the Potency entry is “inactive”.

As to `CC(N)=NCc1cccc(CN)c1`, the Potency result was “inactive”.

As for `Cn1c(=O)c2c(nc(N3CCOCC3)n2CCNC2=NCCC2)n(C)c1=O`, the Potency entry is “inactive”.

As for `O=C(c1cccc(-n2cccc2)c1)N1CCN(S(=O)(=O)c2ccc(F)cc2)CC1`, the Potency result is “inactive”.

Take `CCN(Cc1ccccc1)S(=O)(=O)c1cc(C(=O)O)ccc1OC`: the Potency entry is “inactive”.

Consider `Nc1nc(/C(=C/CC(=O)O)C(=O)N[C@@H]2C(=O)N3C(C(=O)O)=CCS[C@H]23)cs1`, for which the Potency entry is “inactive”.

For the molecule `CC1(C)CC(=O)C=C(NCCCN2CCCC2=O)C1`, the Potency entry was “inactive”.

Take `COc1ccc2c(c1)Cc1sc(NC(=O)c3ccccc3Br)nc1-2`: the Potency was 18.4 µM (active).

Consider `COc1ccc(-n2c(=O)c(C)nc3cnc(N4CCOCC4)nc32)cc1`, for which the Potency entry is “inactive”.

For the molecule `COc1ccc(CNC(=O)CN2C(=O)NC3(CCCc4sccc43)C2=O)cc1` (stereo unspecified), the Potency result is “inactive”.

For `O=C(C1CCCO1)N(c1ccc(F)cc1)C1C=CS(=O)(=O)C1` (stereo unspecified), the Potency result was “inactive”.

Consider `COc1ccc(-n2c(SCC(=O)OC(C)C)nnc2-c2ccccn2)cc1`, for which the Potency entry is “inactive”.

With `O=C(COC(=O)C1CC2CCCC(C1)C2=O)NC(=O)c1ccccc1` (stereo unspecified), the Potency result was “inactive”.

`CCC(=O)N1CCN=C1SCc1ccc(F)cc1`: the Potency result is “inactive”.

In the case of `Cc1cccc(-n2c(O)c(C=Nc3ccccc3N)c(=O)[nH]c2=O)c1`, the Potency result was “inactive”.

As to `COc1ccc(S(=O)(=O)NCCCCOc2ccc(Cl)cc2)cc1`, the Potency was 2.06 µM (active).

As to `CCCOc1ccc(Cc2c(O)nc(N)[nH]c2=O)cc1C`, the Potency result is “inactive”.

Take `NS(=O)(=O)c1ccc(N2C(=O)C3C4CC(C(Br)C4Br)C3C2=O)cc1` (stereo unspecified): the Potency result was “inactive”.

Turning to `COc1ccc(NS(=O)(=O)c2ccc(Oc3c(C#N)cccc3C#N)cc2)cc1`, the Potency was 5.8 µM (active).

In the case of `CCN(CC(=O)Nc1ccc(NC(C)=O)cc1)C(=O)C1CC(=O)N(c2ccc3c(c2)OCCO3)C1` (stereo unspecified), the Potency entry is “inactive”.

As for `CCOC(=O)N1CCC(NC(=O)c2ccc3nc(N4CCOCC4)sc3c2)CC1`, the Potency entry is “inactive”.

Consider `Cc1ccc(S(=O)(=O)N2CCN(C(=O)N3CCOCC3)CC2)c(C)c1`, for which the Potency result is “inactive”.

On to `Cn1cc(-c2nc3cncnc3n(-c3ccccc3)c2=O)c2ccccc21`, for which the Potency result is “inactive”.

Regarding `CCOC(=O)C=Cc1ccc(C(=O)OCC)[nH]1`, the Potency is 8.2 µM (active).

Turning to `Cc1ccc(S(=O)(=O)N2CCN(C)CC2)cc1`, the Potency entry is “inactive”.

Turning to `CCCCn1c(N)c(N(CCOC)C(=O)c2cccc(S(=O)(=O)N(C)c3ccccc3)c2)c(=O)[nH]c1=O`, the Potency result was “inactive”.

In the case of `COc1ccc(C(=O)NCc2nnc(SCC(=O)Nc3cccc(OC)c3)o2)cc1`, the Potency result was “inactive”.

Take `CCCC1=Nc2cc(C(=O)NCc3ccco3)ccc2Sc2ccccc21`: the Potency is 3.66 µM (active).

For the molecule `O=C(NCc1ccccc1)c1ccc(S(=O)(=O)Nc2cccc(C(F)(F)F)c2)cc1`, the Potency entry was “inactive”.

Take `O=C(NC1CCC(O)CC1)c1ccccc1OCc1ccc(F)cc1` (stereo unspecified): the Potency result was “inactive”.

As to `CCN1CCN(C(=O)C2CCN(S(=O)(=O)c3cc(Cl)ccc3Cl)CC2)CC1`, the Potency result was “inactive”.

Regarding `CC(=O)NC1(c2ccc(F)cc2)CCN(C(=O)c2c(F)cccc2F)CC1`, the Potency result is “inactive”.

On to `O=C(CSc1ncccn1)N1CCCC1`, for which the Potency result was “inactive”.

Regarding `COc1ccccc1NC(=O)/C=C/C(=O)O`, the Potency result is “inactive”.

`O=C1Cc2cc(S(=O)(=O)Nc3ccc(OC(F)(F)F)cc3)cc3c2N1CCC3`: the Potency is 18.4 µM (active).

Consider `CC1CN(C(=S)Nc2ccc(Br)cc2Cl)CC(C)O1` (stereo unspecified), for which the Potency entry is “inactive”.

`O=c1cc(O)nc(SCc2ccccc2Cl)[nH]1`: the Potency entry was “inactive”.

As for `O=C(NN=C1CCC(=NNC(=O)c2cccnc2)CC1)c1cccnc1`, the Potency result was “inactive”.

`COc1cc(C(=S)NC2CCCCC2)ccc1O`: the Potency result is “inactive”.

Turning to `Cn1cccc1C(=O)Nc1nccs1`, the Potency entry is “inactive”.

`COc1ccc(CCNC(=O)COC(=O)Cc2cc(OC)c(OC)c(OC)c2)cc1`: the Potency entry is “inactive”.

For `CSCCC(NC(=O)COc1ccccc1)C(=O)OCc1ccc(Cl)cc1` (stereo unspecified), the Potency result is “inactive”.

As for `O=C1CCc2cc(S(=O)(=O)N3CCC(C(=O)NCc4ccccc4Cl)CC3)ccc2N1`, the Potency entry is “inactive”.

As to `COc1ccc(NC(=O)CSc2nnc(Cc3ccccc3)c(=O)n2N)cc1`, the Potency result is “inactive”.

For `CC(=O)c1ccc(S(=O)(=O)Nc2ccc(-c3ccc4nncn4n3)cc2)cc1`, the Potency entry is “inactive”.

As to `Cc1ccc(-n2ncc3c(N4CCC(C(N)=O)CC4)ncnc32)cc1`, the Potency result is “inactive”.

In the case of `COc1ccc(NC(=O)Cn2c(=O)cc(C)c3c(C)nn(-c4cccc(Cl)c4C)c32)cc1OC`, the Potency result is “inactive”.
